Records with an inconclusive call do not appear. A call without a number means that no potency is given here. The source made the active and inactive calls. Calls follow the shape of the dose curve; as a rule, active = well fitted cell-killing curve with a large enough effect; inconclusive = small, poorly fitted or top-dose-only effect; inactive = no such curve, though single readings can be large or run the other way.
Potency is read from the fitted curve at half-maximal effect.

The nature of the assay: qHTS of pediatric cancer cell lines to identify multiple opportunities for drug repurposing: Primary screen for SK-N-MC cells (AID 1347093). Particulars: SK-N-MC viability, CellTiter-Glo luminescence, 48 h; series mostly up to 46 µM. The text has this: Drug repurposing or repositioning has been offered as a strategy for drug development in oncology programs. This approach has special potential for childhood cancers and other rare or orphan diseases, where the expected return on new drug development has been a disincentive to pharmaceuticals.
In this project we exploit the poly-pharmacology of drugs to discover new indications via phenotypic screening of a panel of 19 well-characterized cell lines derived from solid tumors seen in children and adolescents. The goal is to identify approved drugs with previously unrecognized anticancer properties that has the potential to reveal new mechanisms and biological processes involved in carcinogenesis or drug resistance. We employed a titration-based paradigm (quantitative high-throughput screening or qHTS), where all compounds were tested at multiple concentrations for their effect on cell viability. Concentration-response curves (CRCs) were derived directly from the primary screen, and both potency and efficacy values were used to identify compounds with robust bioactivity profiles. We screened the NIH Chemical Genomics Center (NCGC) Pharmaceutical Collection (NPC) and Mechanism Interrogation Plate (MIPE) small molecule collections of approved and investigational compounds against these cell lines; and measured metabolically active cells after 48 hours of compound treatment as a proxy for cell viability.
Assay Submitter: Nathalia J. Martinez, National Center for Advancing Translational Sciences, National Institutes of Health, Rockville, MD, USA; email: natalia.martinez@nih.gov
[1] Shen, M et al. Quantitative high-throughput phenotypic screening of pediatric cancer cell lines identifies multiple opportunities for drug repurposing. Oncotarget 2017 Dec 19;9(4):4758-4772. PMID 29435139.
The cells were obtained from University of North Carolina (UNC), Pediatric Preclinical Testing Program (PPT), and Coriell Institute (CI).
qHTS cell viability assay:
Cells were assayed in growth media at a density of 500-1,000 cells/well. Five microliters of cells were dispensed into 1,536-well, white, solid-bottom, TC-treated plates (Greiner Bio One) using a multidrop dispenser and incubated at 37 degrees C, 5% CO2, under a humidified atmosphere for 5 hours. Twenty-three nanoliters of compounds and controls (neutral control DMSO or positive control bortezomib at final concentration of 2.3 µM) were subsequently transferred by Kalypsys pintool. For primary screens, the MIPE collection was tested at 11-point dilutions (final concentrations range from 0.78 nM to 46 µM) and the NPC collection at 8-point dilutions (final concentrations range from 0.59nM to 46 µM). Compounds tested in follow-up screens were assayed at 11-point dilutions. Cells were incubated for 48 hours, followed by addition of 3 uL of CellTiter-Glo (Promega). After a 15 min incubation at room temperature, samples were analyzed for luminescence intensity using a ViewLux High-throughput CCD imager equipped with clear filters.
(In general: In qHTS, concentration-response curves come from the screen itself.)
For the compound `CCCCCCCC/C=C\CCCCCCCCN`, the Potency result was “inactive”.

As for `C=C1c2cccc(O)c2C(O)=C2C(=O)[C@]3(O)C(O)=C(C(N)=O)C(=O)[C@@H](N(C)C)[C@@H]3[C@@H](O)[C@H]12`, the Potency entry was “inactive”.

Take `CC(CNC1CCCCC1)OC(=O)c1ccccc1` (stereo not given): the Potency result was “inactive”.

For the compound `CC(C)Cn1cnc2c1c(=O)n(C)c(=O)n2C`, the Potency entry is “inactive”.

Regarding `Nc1nc(Cl)nc2c1ncn2[C@@H]1O[C@H](CO)[C@@H](O)[C@@H]1F`, the Potency is 0.0299 µM (active).

For `COc1ccc2c(c1)c1c3n2CCN(C)C3=NCC1`, the Potency result is “inactive”.

As to `NC(=S)N/N=C/c1cccnc1`, the Potency entry is “inactive”.

In the case of `COc1ccc(CCN(C)CCCN2CCc3cc(OC)c(OC)cc3CC2=O)cc1OC`, the Potency entry is “inactive”.

On to `CCN1CCN(C(=O)N[C@@H](C(=O)N[C@@H]2C(=O)N3C(C(=O)O)=C(CSc4nnnn4C)CS[C@H]23)c2ccc(O)cc2)C(=O)C1=O`, for which the Potency entry was “inactive”.

Take `CN(CCCN1c2ccccc2CCc2ccccc21)CC(=O)c1ccc(Cl)cc1`: the Potency entry is “inactive”.

With `CC(=O)N[C@@H](CCC(=O)O)C(=O)O`, the Potency result is “inactive”.

Consider `CN1CCN(C2=Nc3ccccc3Sc3ccc(Cl)cc32)CC1`, for which the Potency result was “inactive”.

In the case of `O=[N+]([O-])c1cccc(S(=O)(=O)NCCNS(=O)(=O)c2cccc([N+](=O)[O-])c2)c1`, the Potency entry was “inactive”.

For the compound `COc1cc(C(=S)N2CCOCC2)ccc1O`, the Potency result was “inactive”.

As for `O=C(O)c1ccc(S(=O)(=O)N(Cl)Cl)cc1`, the Potency result was “inactive”.

On to `Cc1cccc(C)c1NC(=O)CN1CCCC1`, for which the Potency result is “inactive”.

`Cl/C(=C\n1cncn1)c1ccc(Cl)cc1Cl`: the Potency result is “inactive”.

For the compound `CC(=O)O[C@]1(C(C)=O)CC[C@H]2[C@@H]3C=C(C)C4=CC(=O)CC[C@]4(C)[C@H]3CC[C@@]21C`, the Potency entry is “inactive”.

In the case of `O=C(O)CCc1nc2ccccc2[nH]1`, the Potency entry was “inactive”.

For `CC1(C)OC[C@@H]2O[C@@]3(C(=O)O)OC(C)(C)O[C@H]3[C@@H]2O1`, the Potency entry is “inactive”.

On to `O=C1C(O)=C(O)C(=O)C(O)=C1O`, for which the Potency result was “inactive”.

Regarding `O=c1[nH]c(=O)n([C@H]2C[C@H](O)[C@@H](CO)O2)cc1F`, the Potency was 6.68 µM (active).

As for `CCCCCCCCCCCCSCCOCCO`, the Potency entry is “inactive”.

Consider `CCCCCCCCCCCCCC[N+](C)(C)Cc1ccccc1`, for which the Potency was 11.9 µM (active).

Take `CC(=O)O[C@H]1C[C@@H]2CC[C@@H]3[C@H](CC[C@@]4(C)[C@H]3C[C@H]([N+]3(C)CCCCC3)[C@@H]4OC(C)=O)[C@@]2(C)C[C@@H]1N1CCCCC1`: the Potency entry was “inactive”.

With `CN(C)CCN1C(=O)c2ccccc2N(C)c2ccccc21`, the Potency entry is “inactive”.

For the compound `CCCN(CCc1cccs1)[C@H]1CCc2c(O)cccc2C1`, the Potency entry was “inactive”.

As to `CC(=O)Nc1ncc([N+](=O)[O-])s1`, the Potency result is “inactive”.

For the compound `Nc1nc(N)c(-c2ccccc2)s1`, the Potency entry was “inactive”.

In the case of `OC[C@H]1O[C@@H](Oc2ccc(O)cc2)[C@H](O)[C@@H](O)[C@@H]1O`, the Potency entry is “inactive”.

Turning to `O=[N+]([O-])c1ccc(/C=N\O)o1`, the Potency is 4.22 µM (active).

For the compound `C/C=C/c1ccc(O)c(OC)c1`, the Potency entry is “inactive”.

`NS(=O)(=O)c1cc(C(=O)O)cc(N2CCCC2)c1Oc1ccccc1`: the Potency result was “inactive”.

For `CC(C(=O)O)c1cccc(Oc2ccccc2)c1` (stereo not given), the Potency result is “inactive”.

With `CCCN(CCC)S(=O)(=O)c1ccc(C(=O)O)cc1`, the Potency entry is “inactive”.

With `CC1=C(C(=O)O)N2C(=O)[C@@H](NC(=O)[C@H](N)c3ccccc3)[C@H]2SC1`, the Potency entry was “inactive”.

On to `CCCCCCCCCCCCCC(=O)OC(C)C`, for which the Potency result was “inactive”.

Take `CCCCNc1ccc(C(=O)OCCOCCOCCOCCOCCOCCOCCOCCOCCOC)cc1`: the Potency entry is “inactive”.

`C[C@H]1O[C@@H](O[C@H]2CC[C@@]3(C)[C@H](CC[C@@H]4[C@@H]3C[C@@H](O)[C@]3(C)[C@@H](C5=CC(=O)OC5)CC[C@]43O)C2)C[C@H](O)[C@@H]1O[C@H]1C[C@H](O)[C@H](O[C@H]2C[C@H](O)[C@H](O[C@@H]3O[C@H](CO)[C@@H](O)[C@H](O)[C@H]3O)[C@@H](C)O2)[C@@H](C)O1`: the Potency is 0.168 µM (active).

Take `O=C(Nc1ccccc1)OCC(CN1CCCCC1)OC(=O)Nc1ccccc1` (stereo not given): the Potency entry was “inactive”.

(Values after PubChem BioAssay (NCATS).)
